For 16 compounds, Potency results are on record in PubChem BioAssay (NCATS).

Assay [1] is described as follows: qHTS of pediatric cancer cell lines to identify multiple opportunities for drug repurposing: Primary screen for control Hh wild type fibroblast cells (AID 1347106).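 Note: series mostly up to about 46 µM; a drop in luminescence marks cytotoxicity and a rise apparent proliferation; nearly all actives have a fitted effect of over 55% in size.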 The essentials: (§1)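 Viability after 48 h compound treatment at 37C, 500-1,000 cells/well, read as ATP luminescence with CellTiter-Glo. Primary screens used 11-point (MIPE, 0.78 nM-46 µM) or 8-point (NPC, 0.59 nM-46 µM) final concentrations; follow-up screens used 11-point dilutions.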
(In general: Quantitative high-throughput screening tests each substance at several concentrations.)

The nature of assay [2]: qHTS of pediatric cancer cell lines to identify multiple opportunities for drug repurposing: Primary screen for MG 63 (6-TG R) cells (AID 1347105). Note: nearly all actives have a fitted effect of over 50% in size. Note: potency is the fitted concentration of half-maximal effect. In outline:
(§2)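 ATP-based luminescence (CellTiter-Glo) quantifies viability after a 48-hour exposure. Compounds are dosed across 8 or 11 final concentrations; DMSO and 2.3 µM bortezomib serve as controls.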

A short description of assay [3]: qHTS of pediatric cancer cell lines to identify multiple opportunities for drug repurposing: Primary screen for Rh41 cells (AID 1347108). Note: nearly all actives have a fitted effect of over 70% in size. Note: potency is the fitted concentration of half-maximal effect. In outline: as §2
Assay [4] is described as follows: qHTS of pediatric cancer cell lines to identify multiple opportunities for drug repurposing: Primary screen for Rh30 cells (AID 1347107). Note: series mostly up to about 46 µM; nearly all actives have a fitted effect of over 75% in size. In outline:
as §1

Assay [5] in a line: qHTS of pediatric cancer cell lines to identify multiple opportunities for drug repurposing: Confirmatory screen for NB1643 cells (AID 1347109). Note: potency is the fitted concentration of half-maximal effect; nearly all actives have a fitted effect of over 45% in size. The essentials:
as §1

Assay [6] in a line: qHTS of pediatric cancer cell lines to identify multiple opportunities for drug repurposing: Confirmatory screen for A673 cells (AID 1347110).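 Note: potency is the fitted concentration of half-maximal effect; cells exposed to compound for 48 h before the viability read; nearly all actives have a fitted effect of over 65% in size.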 The essentials: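 A673 cells seeded at 500-1,000 cells/well, rested 5 h, then dosed; primary MIPE 11-point (0.78 nM to 46 µM), NPC (0.59 nM to 46 µM); confirmatory 11-point. CellTiter-Glo luminescence after 48 h.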
Assay [7] in a line: qHTS of pediatric cancer cell lines to identify multiple opportunities for drug repurposing: Confirmatory screen for BT-12 cells (AID 1347112). Note: potency is the fitted concentration of half-maximal effect; nearly all actives have a fitted effect of over 55% in size. In outline: as §1
Assay [8] can be described thus: qHTS of pediatric cancer cell lines to identify multiple opportunities for drug repurposing: Confirmatory screen for LAN-5 cells (AID 1347113). Note: potency is the fitted concentration of half-maximal effect; nearly all actives have a fitted effect of over 65% in size. The essentials:
as §1

The nature of assay [9]: qHTS of pediatric cancer cell lines to identify multiple opportunities for drug repurposing: Confirmatory screen for DAOY cells (AID 1347114). Note: potency is the fitted concentration of half-maximal effect; nearly all actives have a fitted effect of over 65% in size. In outline: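 Viability measured as metabolically active cells via CellTiter-Glo luminescence following 48 hours of compound exposure, 11-point dilutions in confirmatory testing. 500-1,000 cells/well plated 5 hours before dosing; controls were DMSO and 2.3 µM bortezomib.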

A short description of assay [10]: qHTS of pediatric cancer cell lines to identify multiple opportunities for drug repurposing: Confirmatory screen for NB-EBc1 cells (AID 1347115).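 Note: potency is the fitted concentration of half-maximal effect; cells exposed to compound for 48 h before the viability read; nearly all actives have a fitted effect of over 45% in size.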 The essentials:
as §1

A short description of assay [11]: qHTS of pediatric cancer cell lines to identify multiple opportunities for drug repurposing: Confirmatory screen for BT-37 cells (AID 1347117). Note: potency is the fitted concentration of half-maximal effect; nearly all actives have a fitted effect of over 55% in size. In outline:
as §1

The nature of assay [12]: qHTS of pediatric cancer cell lines to identify multiple opportunities for drug repurposing: Confirmatory screen for TC32 cells (AID 1347118).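 Note: potency is the fitted concentration of half-maximal effect; cells exposed to compound for 48 h before the read; nearly all actives have a fitted effect of over 65% in size.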 The essentials:
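qHTS, TC32, 48 h drug treatment, CellTiter-Glo luminescence as a proxy for metabolically active cells; primary top concentration 46 µM (MIPE 11-pt, NPC 8-pt); confirmatory 11-pt.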

The nature of assay [13]: qHTS of pediatric cancer cell lines to identify multiple opportunities for drug repurposing: Confirmatory screen for MG 63 (6-TG R) cells (AID 1347119). Note: nearly all actives have a fitted effect of over 55% in size. Note: potency is the fitted concentration of half-maximal effect. In outline:
as §1

Assay [14] is described as follows: qHTS of pediatric cancer cell lines to identify multiple opportunities for drug repurposing: Confirmatory screen for control Hh wild type fibroblast cells (AID 1347121). Note: nearly all actives have a fitted effect of over 70% in size. Note: potency is the fitted concentration of half-maximal effect. In outline: as §1
Assay [15] in a line: qHTS of pediatric cancer cell lines to identify multiple opportunities for drug repurposing: Confirmatory screen for U-2 OS cells (AID 1347122). The essentials: as §1
The nature of assay [16]: qHTS of pediatric cancer cell lines to identify multiple opportunities for drug repurposing: Confirmatory screen for Rh41 cells (AID 1347123).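 Note: potency is the fitted concentration of half-maximal effect; 48 h compound exposure; nearly all actives have a fitted effect of over 60% in size.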 In outline: as §1
The nature of assay [17]: qHTS of pediatric cancer cell lines to identify multiple opportunities for drug repurposing: Confirmatory screen for Saos-2 cells (AID 1347127). Note: nearly all actives have a fitted effect of over 60% in size. Note: potency is the fitted concentration of half-maximal effect. The essentials: as §1
Assay [18] in a line: qHTS of pediatric cancer cell lines to identify multiple opportunities for drug repurposing: Confirmatory screen for OHS-50 cells (AID 1347128). In outline:
as §1

Inconclusive results are not listed. The source made the active and inactive calls. Calls come from the whole dose curve; as a rule, active = well fitted curve in the direction sought with a large enough effect; inconclusive = small, poorly fitted or top-dose-only effect, or another doubt; inactive = no such curve, though single readings can be large; an effect the other way counts as inactive or inconclusive.

Take `CC(NCCC(c1ccccc1)c1ccccc1)c1ccccc1` (stereo unspecified): the Potency entry in assay [1] is “inactive”.
Turning to `CC[N+](CC)(CC)CCOC(=O)C(C1CCCC1)C1CCCC1`, the Potency result in assay [2] and in assay [3] was “inactive” each time.
Consider `CO[C@@H]1[C@@H](OC)[C@H](C)[C@@](O)(CC(=O)O)O[C@H]1[C@H](C)[C@H]1O[C@@]2(CC[C@@](C)([C@H]3CC[C@@](C)([C@@H]4O[C@@H]([C@H]5O[C@](C)(O)[C@H](C)C[C@@H]5C)C[C@@H]4OC4C[C@H](OC)[C@@H](OC)[C@H](C)O4)O3)O2)C[C@H](O)[C@H]1C` (stereo partly specified), for which, in assay [4], the Potency entry is “inactive”. Also, the Potency was 4220 nM (active) in [3]; 737 nM (active) in assay [5]; 2610 nM (active) in [6]; 657 nM (active) in assay [7]; 522 nM (active) in assay [8]; 1850 nM (active) in assay [9]. For the same compound, the Potency in assay [10] is 1470 nM (active); in assay [11] it was 522 nM (active); in [12], 2080 nM (active); in [13] it was 522 nM (active); in assay [14], 8270 nM (active); in [15], 329 nM (active). Besides, the Potency in assay [16] is 465 nM (active); in assay [17], 1170 nM (active); in [18] it was 657 nM (active).
As for `CCCCCCOC(=O)NC(=N)c1ccc(NCc2nc3cc(C(=O)N(CCC(=O)OCC)c4ccccn4)ccc3n2C)cc1`, the Potency result in assay [2] and in assay [4] was “inactive” each time.
With `O=C(NO)c1ccccc1`, the Potency entry in [1] and in [4] was “inactive” each time.
Regarding `Cc1ccc(-c2ccccc2C#N)cc1`, the Potency result in [2], in assay [4] and in [3] was “inactive” in each case.
For `OC[C@]1(O)OC[C@@H](O)[C@H](O)[C@@H]1O`, the Potency result in assay [1], in assay [4] and in [3] was “inactive” throughout.
As for `COc1c(C)c2c(c(O)c1C/C=C(\C)CCC(=O)OCCN1CCOCC1)C(=O)OC2`, the Potency entry in assay [1], in assay [4], in assay [3], in assay [13], in assay [14] and in [17] was “inactive” in each case. Further, the Potency in assay [5] is 1310 nM (active); in [6], 3690 nM (active); in assay [8], 1650 nM (active); in assay [10], 827 nM (active); in [11] it was 1310 nM (active); in assay [12], 1470 nM (active). Further, the Potency in assay [15] was 185 nM (active); in [16] it was 2330 nM (active).
On to `CC(C)(Oc1ccc(Cl)cc1)C(=O)OCCCOC(=O)C(C)(C)Oc1ccc(Cl)cc1`, for which the Potency result in [1], in assay [4] and in [3] was “inactive” throughout.
As to `N#C/C(=C1/SC[C@@H](c2ccc(Cl)cc2Cl)S1)n1ccnc1`, the Potency entry in assay [1] and in assay [4] was “inactive” in each case.
As to `O=c1[nH]sc2cc(Cl)ccc12`, the Potency result in assay [1] and in assay [14] was “inactive” in each case. Further, the Potency is 8270 nM (active) in assay [5]; 16500 nM (active) in [7]; 10400 nM (active) in assay [8]; 20800 nM (active) in [10]; 20800 nM (active) in [12]; 20800 nM (active) in assay [13]. The Potency in [16] was 1850 nM (active).
`CN1CCC(Nc2ncc3ncnc(Nc4ccc(F)c(Cl)c4)c3n2)CC1`: the Potency result in assay [2], in assay [4] and in [3] was “inactive” in each case.
As for `Nc1cccc2c(N)cccc12`, the Potency entry in assay [2] and in assay [1] was “inactive” throughout. Also, the Potency in assay [3] is 30600 nM (active).
With `CCOC(=O)c1cc(=O)c2c(OCC(COc3cccc4oc(C(=O)OCC)cc(=O)c34)OC(=O)[C@@H](N)CCCCN)cccc2o1`, the Potency result in [2], in [4] and in assay [3] was “inactive” throughout.
For the compound `Nc1ccc2c(c1)CN1C(=O)c3ccccc3C1=N2`, the Potency result in assay [1] was “inactive”.
Turning to `CC[C@@]1(O)C(=O)OCc2c1cc1n(c2=O)Cc2c-1nc1ccccc1c2/C=N/OC(C)(C)C`, the Potency in assay [2] is 26.6 nM (active); in assay [3] it was 944 nM (active); in [5], 41.4 nM (active); in assay [6] it was 11.7 nM (active); in [7] it was 1040 nM (active); in assay [8], 14.7 nM (active). Besides, the Potency in assay [10] is 5.2 nM (active); in assay [11] it was 9.3 nM (active); in assay [12], 5.2 nM (active); in [13], 18.5 nM (active); in [16], 522 nM (active); in assay [17] it was 16.5 nM (active). For the same compound, the Potency in assay [18] was 36.9 nM (active). In addition, the Potency result in assay [1] was “inactive”.
